The nature of test [1]: qHTS assay to identify small molecule inhibitors of chordoma cells - UCH-1 (AID 1259355). Also: nearly all actives have a fitted effect of over 55% in size. Also: potency is read from the fitted curve at half-maximal effect; series mostly up to about 46 µM. The gist of the method:
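Cells (800/well) were seeded and left overnight at 37 C, 5% CO2, then treated with drugs at 15 concentrations plus a combination mix of auranofin, camptothecin, doxorubicin, rubitecan and topotecan. Viability after 48hr was read by CellTiter-Glo luminescence.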
Background: Quantitative high-throughput screening tests each substance at several concentrations.

Test [2] is described as follows: qHTS assay to identify small molecule inhibitors of chordoma cells - UCH-2 (AID 1259356). Also: potency is read from the fitted curve at half-maximal effect.
Test [3] in a line: P-glycoprotein substrates identified in KB-8-5-11 adenocarcinoma cell line, qHTS therapeutic library screen (AID 1346987). Also: nearly all actives have a fitted effect of over 65% in size. Particulars: outcome: dose series up to 44.5 µM unless noted. In short, it runs like this:
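KB-8-5-11, a colchicine-selected P-gp-overexpressing KB-3-1 subline, was grown without colchicine for the assay. Cells were seeded at 500 cells/well, dosed in concentration-response and incubated 72 h at 37 degree C, 5% CO2. Viability was read by CellTiter-Glo luminescence.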

A short description of test [4]: qHTS Assay for Identifying Gametocytocidal Compounds (AID 743244).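 Also: % is scaled to controls: 0 for no effect and ±100 for the full control effect; actives lower the fluorescent signal which means gametocytes are killed.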 Particulars: P. falciparum 3D7 stage III-V gametocytes, alamarBlue, 72 h; max response: hits give low values. The gist of the method:
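Stage III–V gametocytes of P. falciparum 3D7 were seeded at 20,000 cells/well onto pre-dispensed compounds. After 72 h, 37 °C, 5% CO2, alamarBlue was added for another 24 h.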

The nature of test [5]: P-glycoprotein substrates identified in KB-3-1 adenocarcinoma cell line, qHTS therapeutic library screen (AID 1346986). Also: nearly all actives have a fitted effect of over 60% in size. The settings on record: KB-3-1 parental cells viability, CellTiter-Glo, 72 h. The gist of the method: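 KB-3-1 parental and colchicine-selected P-gp-overexpressing KB-8-5-11 cells (colchicine omitted during assay), 500 cells/well, dosed in dose-response for 72 h at 37 °C; CellTiter-Glo luminescence. Cytotoxic: curve class -1.1 to -2.4, max response >50%, AC50 < 10 uM.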

Molecules are shown by their SMILES. Inconclusive results are not listed. Values without a mark were called inactive. Activity calls are given as the source filed them. Calls follow the shape of the dose curve; as a rule, active = well fitted curve in the direction sought with a large enough effect; inconclusive = small, poorly fitted or top-dose-only effect, or another doubt; inactive = no such curve, though single readings can be large; an effect the other way counts as inactive or inconclusive.

Consider `COc1ccc2c(c1)N(C[C@H](C)CN(C)C)c1ccccc1S2`, for which the Potency result in test [1] and in test [2] was “inactive” throughout.
For `CC[C@@]1([C@@H]2O[C@@H]([C@H]3O[C@@](O)(CO)[C@H](C)C[C@@H]3C)C[C@@H]2C)CC[C@H]([C@]2(C)CC[C@]3(C[C@H](O)[C@@H](C)[C@@H]([C@@H](C)[C@@H](OC)[C@H](C)C(=O)O)O3)O2)O1` (stereo in doubt), in test [1], the Potency was 1.26 µM (active).
Consider `CC(C)(C)NC[C@H](O)COc1ccccc1C1CCCC1`, for which the Potency result in test [1] and in test [2] was “inactive” in each case.
`CCSc1ccc2c(c1)N(CCCN1CCN(C)CC1)c1ccccc1S2`: the Potency result in test [1] and in test [2] was “inactive” in each case.
As for `C[C@H](O)CN(C)C`, the Potency result in test [1] and in test [2] was “inactive” throughout.
For `CCC(Cc1c(I)cc(I)c(O)c1I)C(=O)O` (stereo unspecified), the Potency entry in test [1], in test [2] and in test [3] was “inactive” in each case.
For `NC(=S)N=Nc1ccc(NN=C(N)N)cc1`, the Potency entry in test [1] and in test [2] was “inactive” each time.
With `c1ccc2c(c1)Sc1ccccc1N2CCN1CCCC1`, the Potency entry in test [1] and in test [2] was “inactive” throughout.
`CC/C(=C(/CC)c1ccc(OP(=O)(O)O)cc1)c1ccc(OP(=O)(O)O)cc1`: the Potency result in test [1] and in test [2] was “inactive” throughout.
In the case of `CCCc1nc(C(C)(C)O)c(C(=O)OCc2oc(=O)oc2C)n1Cc1ccc(-c2ccccc2-c2nn[nH]n2)cc1`, the Potency entry in test [1] and in test [2] was “inactive” each time.
Turning to `CC(=O)Nc1c(I)c(C(=O)N[C@H]2C(O)O[C@H](CO)[C@@H](O)[C@@H]2O)c(I)c(N(C)C(C)=O)c1I` (stereo partly specified), the Potency entry in test [1], in test [2] and in test [3] was “inactive” throughout.
Regarding `F[Si-2](F)(F)(F)(F)F`, the Potency result in test [1], in test [2] and in test [3] was “inactive” each time.
Take `N#Cc1ccc2c(c1)N(CCCN1CCC(O)CC1)c1ccccc1S2`: the Potency result in test [1] and in test [2] was “inactive” in each case.
Turning to `O=C(OC[C@H]1O[C@@H](OC(=O)c2cc(O)c(O)c(OC(=O)c3cc(O)c(O)c(O)c3)c2)[C@H](OC(=O)c2cc(O)c(O)c(OC(=O)c3cc(O)c(O)c(O)c3)c2)[C@@H](OC(=O)c2cc(O)c(O)c(OC(=O)c3cc(O)c(O)c(O)c3)c2)[C@@H]1OC(=O)c1cc(O)c(O)c(OC(=O)c2cc(O)c(O)c(O)c2)c1)c1cc(O)c(O)c(OC(=O)c2cc(O)c(O)c(O)c2)c1`, in test [1], the Potency was 15.8 µM (active).
Same read-out and setting: the same measure for `CCOC(=O)C1=C(COCCN)NC(C)=C(C(=O)OC)C1c1ccccc1Cl` (stereo unspecified): “inactive”.
Turning to `NCC[C@H](O)C(=O)N[C@@H]1C[C@H](N)[C@@H](O[C@H]2O[C@H](CN)CC[C@H]2N)[C@H](O)[C@H]1O[C@H]1O[C@H](CO)[C@@H](O)[C@H](N)[C@H]1O`, the Potency result in test [1] and in test [2] was “inactive” in each case.
On to `C[C@@H]1C[C@H]2[C@@H]3C[C@H](F)C4=CC(=O)C=C[C@]4(C)[C@@]3(Cl)[C@@H](O)C[C@]2(C)[C@H]1C(=O)COC(=O)C(C)(C)C`, for which the Potency entry in test [1] and in test [2] was “inactive” throughout.
As for `CC[C@@H](C(=O)[C@@H](C)[C@@H](O)[C@H](C)[C@@H]1O[C@@H]([C@@H](CC)C(=O)O)CC[C@@H]1C)[C@H]1O[C@]2(C=C[C@@H](O)[C@]3(CC[C@@](C)([C@H]4CC[C@](O)(CC)[C@H](C)O4)O3)O2)[C@H](C)C[C@@H]1C`, the Potency in test [1] was 11.2 µM (active). Besides, the Potency result in test [2] is “inactive”.
Take `C=CC1=C(C(=O)O)N2C(=O)[C@@H](NC(=O)/C(=N\O)c3csc(N)n3)[C@H]2SC1` (stereo in doubt): the Potency entry in test [1], in test [2] and in test [3] was “inactive” each time.
With `C=CC[C@@H]1/C=C(\C)C[C@H](C)C[C@H](OC)[C@H]2O[C@@](O)(C(=O)C(=O)N3CCCC[C@H]3C(=O)O[C@H](/C(C)=C/[C@@H]3CC[C@@H](O)[C@H](OC)C3)[C@H](C)[C@@H](O)CC1=O)[C@H](C)C[C@@H]2OC`, the Potency entry in test [1] and in test [2] was “inactive” each time.
With `C=CC[N+]1([C@H]2C[C@H]3[C@@H]4CC[C@H]5C[C@H](O)[C@@H](N6CCOCC6)C[C@]5(C)[C@H]4CC[C@]3(C)[C@H]2OC(C)=O)CCCC1`, the Potency result in test [1], in test [2] and in test [3] was “inactive” throughout.
On to `NC(=O)c1cc[n+](CC2=C(C(=O)O)N3C(=O)[C@@H](NC(=O)C(c4ccccc4)S(=O)(=O)[O-])[C@H]3SC2)cc1` (stereo partly specified), for which the Potency result in test [1], in test [2] and in test [3] was “inactive” throughout.
Regarding `C[C@]12CC[C@@H]3c4ccc(OC(=O)c5ccccc5)cc4CC[C@H]3[C@@H]1CC[C@@H]2O`, the Potency entry in test [1] and in test [2] was “inactive” throughout.
For `CN(C)CCC(O)(c1ccccc1)c1ccccc1Cl` (stereo unspecified), the Potency entry in test [1] and in test [2] was “inactive” each time.
As to `COc1ccccc1N1CCN(CCCC(=O)c2ccc(F)cc2)CC1`, the Potency result in test [1] and in test [2] was “inactive” throughout.
For the molecule `CC1=C(/C=C/C(C)=C/C=C/C(C)=C/C=C/C=C(C)/C=C/C=C(C)/C=C/C2=C(C)C[C@@H](O)CC2(C)C)C(C)(C)C[C@H](O)C1`, the Potency entry in test [1] and in test [2] was “inactive” each time.
For the molecule `CC(CN(C)C)CN1c2ccccc2Sc2ccc(C(F)(F)F)cc21` (stereo unspecified), the Potency result in test [1] and in test [2] was “inactive” in each case.
As to `CO[C@H]1C[C@H](O[C@H]2[C@H](C)[C@@H](O[C@@H]3O[C@H](C)C[C@H](N(C)C)[C@H]3O)[C@@H](C)C[C@]3(CO3)C(=O)[C@H](C)[C@@H](O)[C@@H](C)[C@@H](C)OC(=O)[C@@H]2C)O[C@@H](C)[C@@H]1O`, the Potency result in test [1], in test [2] and in test [3] was “inactive” in each case.
As to `CN[C@@H]1[C@H](O[C@H]2[C@H](O[C@H]3[C@H](O)[C@@H](O)[C@H](N=C(N)N)[C@@H](O)[C@@H]3N=C(N)N)O[C@@H](C)[C@]2(O)C=O)O[C@@H](CO)[C@H](O)[C@H]1O`, the max response in test [4] was 14.8%. Also, the Potency entry in test [1] and in test [2] was “inactive” throughout. The result in test [5] was inactive. The outcome in test [3] is “inactive [setting not given]”.
`CN(C)CCC=C1c2ccccc2C(C)(C)c2ccccc21`: the Potency entry in test [1] and in test [2] was “inactive” throughout.
As for `CC1=C[C@H](O)CC(C)(C)[C@H]1/C=C/C(C)=C/C=C/C(C)=C/C=C/C=C(C)/C=C/C=C(C)/C=C/C1=C(C)C[C@@H](O)CC1(C)C`, the Potency result in test [1], in test [2] and in test [3] was “inactive” throughout.
As for `CCCCCCCCCCCCCCCC(=O)OC[C@H](COP(=O)([O-])OCC[N+](C)(C)C)OC(=O)CCCCCCCCCCCCCCC`, the Potency entry in test [1] and in test [2] was “inactive” each time.
For the molecule `C=CC(=O)O`, the Potency entry in test [1], in test [2] and in test [3] was “inactive” throughout.
In the case of `CN(C)c1ccc(C(=C2C=CC(=[N+](C)C)C=C2)c2c(O)c(S(=O)(=O)[O-])cc3cc(S(=O)(=O)O)ccc23)cc1`, the Potency in test [1] was 14.1 µM (active); in test [2], 20.6 µM (active).
The like results for `Cn1c(O)c(N=NC(N)=S)c2ccccc21` were, in that order, “inactive” and “inactive”.
For `S=C1SCN(Cc2ccccc2)CN1Cc1ccccc1`, in that order: “inactive” and “inactive”.
For `CC(C)NCC(O)COc1ccccc1-n1cccc1` (stereo unspecified), in that order: “inactive” and “inactive”.
Turning to `CCC(C)[C@@H](N)C(=O)O` (stereo partly specified), the Potency entry in test [1], in test [2] and in test [3] was “inactive” throughout.

The values above are taken from PubChem BioAssay (NCATS).
